Screening results: PubChem BioAssay, National Center for Advancing Translational Sciences (NCATS)
HTT cytoprotect: Huntington cell model cytoprotection by ATP luminescence | Potency, µM (titrated, usually from 56.4 µM), most hits filed as activators | PC12 HTT-Q103 induced, cytoprotection, ATP luminescence, 40 h | AID 1471 | 230,000 compounds, 0.14% hits; further: nearly all actives have a fitted effect of over 45% in size
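Compounds added alongside 100 nM tebufenozide, which induces toxic Q103 huntingtin exon 1-GFP in stable PC12 cells; surviving cells quantified by luminescent ATP measurement. Medium: phenol red-free DMEM, 5% equine and 5% calf serum.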
HTT aggregate: reduces HttQ103-GFP aggregates in PC12 cells | Potency, µM (top dose mostly 46.1 µM), usual class: inhibitors | PC12 HttQ103-GFP aggregates, Acumen cytometry, 40 h | 220,000 compounds, 1.1% hits; further: nearly all actives have a fitted effect of over 60% in size
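PC12 cells with ecdysone-inducible HTT exon1 Q103-GFP, induced by 100 nM tebufenozide, given compounds in a concentration series. GFP aggregates (1–25 um, 6 SD above background) counted in lysates by laser-scanning cytometry, 488 nm excitation.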
CBFb-RUNX1 inh: blocks binding between human CBF-beta and RUNX1; AlphaScreen CBFb-His/RUNX1-biotin binding, biochemical; Potency, µM (top dose mostly 59.8 µM), hits mostly inhibitors; 230,000 tested, under 10 active; AID 1477; Q01196+Q13951
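AlphaScreen binding: CBFb-His and RUNX1-biotin (30 nM each) preincubated 20 min, compound added for 15 min, then nickel and streptavidin beads for 90 min, all at room temperature. Disruption of the interaction by any mechanism counts as activity.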
NPSR antag: antagonists of human neuropeptide S receptor cAMP signaling | Potency, µM (series often up to 38.3 µM), actives largely listed as inhibitors | AID 1461 | CHO-NPSR cells, cAMP TR-FRET, antagonist mode | Q6W5P4 | 220,000 compounds, 1% hits; further: nearly all actives have a fitted effect of over 50% in size
Target sequence (Q6W5P4 whole entry, looked up): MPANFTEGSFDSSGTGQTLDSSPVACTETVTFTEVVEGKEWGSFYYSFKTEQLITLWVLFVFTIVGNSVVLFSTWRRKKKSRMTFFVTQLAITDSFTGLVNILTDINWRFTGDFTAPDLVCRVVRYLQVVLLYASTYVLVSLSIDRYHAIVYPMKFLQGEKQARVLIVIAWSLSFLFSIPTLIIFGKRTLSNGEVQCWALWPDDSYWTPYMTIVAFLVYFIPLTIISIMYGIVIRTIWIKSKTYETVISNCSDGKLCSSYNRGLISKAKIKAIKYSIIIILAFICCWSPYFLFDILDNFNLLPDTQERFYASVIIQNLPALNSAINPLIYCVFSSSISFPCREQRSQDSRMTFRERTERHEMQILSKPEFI
LMNA splice mod: changes lamin A minigene splicing in HeLa cells | HeLa LMNA splicing GFP/RFP minigene ratio, 48 h | Potency, µM (titrated, usually from 46.1 µM), most hits filed as inhibitors | 200,000 compounds, 0.01% hits | AID 1487; active means well fitted inhibition curve with a large enough effect in the signal ratio, with a control signal flat, not every such curve was filed as active; inconclusive means small, poorly fitted or top-dose-only effect, or effect the other way, or a change in a side signal; the % refers to the signal ratio
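S3 HeLa cells stably expressing lamin A-EGFP splicing minigene plus DsRed2, 600 cells/well, 48 h compound exposure at 37C. Laser-scanning cytometry; analysed as GFP (500-530 nm)/RFP (575-640 nm) total intensity ratio; 0.5% DMSO vehicle.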
MBNL1 CUG block: blocks human MBNL1 binding to CUG repeat RNA | AID 2675 | TR-FRET MBNL1-His/biotin-(CUG)12 binding, 665/545 ratio | Potency, µM (doses to about 57.5 µM), usual class: inhibitors | Q9NR56 | 280,000 compounds, 0.036% hits; active means well fitted inhibition curve with a large enough effect in the signal ratio, with a control signal flat, not every such curve was filed as active; inconclusive means small, poorly fitted or top-dose-only effect, or effect the other way, or a change in a side signal; inactive means no such curve, though single readings can be large or run the other way; the % refers to the signal ratio
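TR-FRET between His-tagged MBNL1 and biotin-(CUG)12 RNA, detected with Tb anti-His antibody (0.055 ng/ul) and streptavidin-XL665 (5 nM), 60 min at room temperature. Compounds titrated 92 nM to 58 uM; 665/545 nm ratio normalized to buffer and complex controls.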
Large screens that a line does not name were inactive; ! = not confirmed by another sample. Hits are enriched below; roughly 1.1% of the tested compounds scored in any of these assays. Unless noted, the call rests on the fitted dose curve; in most records, active means well fitted curve in the direction sought with a large enough effect; inconclusive means small, poorly fitted or top-dose-only effect, or another doubt; inactive means no such curve, though single readings can be large; an effect the other way counts as inactive or inconclusive.

CC1=C(C(=O)Nc2ccccc2)C(c2cccn2C)n2ncnc2N1 (configuration not stated)	none (no result: HTT cytoprotect, HTT aggregate, CBFb-RUNX1 inh, NPSR antag, MBNL1 CUG block)
CC1C/C(=C\c2cccnc2)C(=O)/C(=C/c2cccnc2)C1 (configuration not stated)	HTT aggregate 3.5µM, LMNA splice mod inconclusive (no result: MBNL1 CUG block)
Cc1cc(C)cc(-n2ccn(CC(=O)Nc3ccccc3C(F)(F)F)c(=O)c2=O)c1	none (no result: HTT cytoprotect, HTT aggregate, CBFb-RUNX1 inh, NPSR antag, MBNL1 CUG block)
CC(NC(=O)OCc1ccccc1)C(=O)Oc1cc2oc(=O)cc(-c3ccccc3)c2cc1Cl (configuration not stated)	HTT aggregate 8.91µM
CC(C)c1ccc(C2C(C#N)=C(N)N3C(=C2C#N)Sc2ccccc23)cc1 (configuration not stated)	NPSR antag 7.9µM
Cc1[nH]c2ccc(F)cc2c1CCN(Cc1cccnc1)C(=S)NC(C)(C)C	none (no result: HTT cytoprotect, HTT aggregate, CBFb-RUNX1 inh, NPSR antag, LMNA splice mod)
O=C(O)c1cc(-c2ccco2)nc2ccc(Br)cc12	NPSR antag 6.3µM!, LMNA splice mod inconclusive
O=C(c1ccco1)N1CCN(C(=O)c2cc(-c3ccncc3)nc3ccc(Br)cc23)CC1	none (no result: HTT aggregate, CBFb-RUNX1 inh, NPSR antag, LMNA splice mod, MBNL1 CUG block)
Cc1ccccc1-c1nc(P(=O)(c2ccccc2)c2ccccc2)c(N2CCOCC2)o1	none (no result: LMNA splice mod)
Cn1cc(C(=O)c2ccc(Cl)cc2Cl)cc1C(=O)N/N=C(\N)COc1ccc(F)cc1	HTT aggregate 17.8µM, LMNA splice mod inconclusive
COc1cccc(CN2CCN(c3cccc(C(F)(F)F)c3)CC2)c1OC	MBNL1 CUG block inconclusive
Cc1ccccc1C(=O)OCc1cc(=O)n2nc(C3CCCCC3)sc2n1	none (no result: HTT cytoprotect, HTT aggregate, CBFb-RUNX1 inh, NPSR antag, MBNL1 CUG block)
CC/C(=N\NC(=O)C(N)=O)c1ccccc1O	HTT aggregate 10µM (no result: HTT cytoprotect)
Brc1cc(Br)c2ncnc(N3CCCCC3)c2c1	HTT aggregate 11µM, NPSR antag 7.9µM, LMNA splice mod inconclusive, MBNL1 CUG block inconclusive
Cc1cccc(C)c1NC(=S)NCCSc1ccc(Cl)cc1	HTT aggregate 11µM, LMNA splice mod inconclusive
COc1ccc(-c2cn3c(n2)sc2cc(C(=O)NC(C)C45CC6CC(CC(C6)C4)C5)ccc23)cc1 (configuration not stated)	none (no result: HTT cytoprotect, HTT aggregate, CBFb-RUNX1 inh, NPSR antag, MBNL1 CUG block)
COc1ccc(CNC(=O)C(c2cccs2)N(C(=O)c2csnn2)C2CC2)cc1 (configuration not stated)	HTT cytoprotect 25µM
CCCCn1c(=O)nc2n(-c3ccc(Br)cc3)c3ccccc3cc-2c1=O	none (no result: HTT cytoprotect, HTT aggregate, CBFb-RUNX1 inh, NPSR antag, MBNL1 CUG block)
O=C(Nc1ccccc1)c1cc2ccccc2c(=O)s1	HTT aggregate 11.2µM, LMNA splice mod inconclusive, MBNL1 CUG block inconclusive (no result: HTT cytoprotect)
Cc1cccc(CN2CC34C=CC(CC3S2(=O)=O)O4)c1 (configuration not stated)	none (no result: HTT cytoprotect, HTT aggregate, NPSR antag, LMNA splice mod, MBNL1 CUG block)
Cc1nc2ccccc2n1-c1nc(-c2ccco2)cc(C(F)(F)F)n1	HTT aggregate 3.2µM
COc1cccc(CNc2nc3ccccc3n2CCN2CCCCC2)c1OC	HTT aggregate 13µM, MBNL1 CUG block inconclusive
COc1ccc(OC)c(NC(=S)NN2CCOCC2)c1	HTT aggregate 11µM
Cn1cc(C(=O)c2ccc(Cl)cc2Cl)cc1C(=O)N/N=C(\N)COc1ccc(Cl)cc1	none (no result: LMNA splice mod)
CCCCn1c(NS(=O)(=O)c2ccccc2)c(S(=O)(=O)c2ccc(C)cc2)c2nc3ccccc3nc21	HTT aggregate inconclusive
CCCCOc1ncnc2c1[nH]c1ccc(F)cc12	HTT aggregate 3.16µM, LMNA splice mod inconclusive
CCCCn1cc(S(=O)(=O)c2ccc(CC)cc2)c(=O)c2cc(F)c(N3CCCC(C)C3)cc21 (configuration not stated)	none (no result: HTT cytoprotect, HTT aggregate, CBFb-RUNX1 inh, NPSR antag, MBNL1 CUG block)
CCOC(=O)c1c(CSc2ccccc2)n(C)c2cc(Br)c(O)c(CN(C)C)c12	none (no result: LMNA splice mod, MBNL1 CUG block)
CNCCCCc1cnc(C)c2[nH]c3ccccc3c12	HTT cytoprotect 3.5µM (no result: HTT aggregate, NPSR antag, LMNA splice mod, MBNL1 CUG block)
COc1ccc(C(Cl)=C(c2ccc(OC)cc2)c2ccc(OC)cc2)cc1	CBFb-RUNX1 inh inconclusive, NPSR antag 7.94µM, LMNA splice mod inconclusive
CCCn1c(NCc2cc(OC)ccc2OC)nc2ccccc21	HTT aggregate 20µM, LMNA splice mod inconclusive
